According to PubChem BioAssay (NCI):
This is part of a sample that, as a whole, favours compounds with a hit. Of some 83,000 tested, about 20% had one in any assay.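 Method: cells in 96-well plates; compound added at one concentration; 48 h incubation; percent growth measured; values under 10 scored active.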 Active and inactive are the calls of the source.

Experiments:
Assay in all cases: NCI-60 one-dose screen, 48 h (100 = growth as untreated, 0 = no growth, -100 = all killed)
Details in all cases: 10 µM
HCT-15 colon = test system: HCT-15 colon
HT29 colon = test system: HT29 colon
SNB-75 CNS = test system: SNB-75 CNS
SNB-19 CNS = test system: SNB-19 CNS
U251 CNS = test system: U251 CNS
PC-3 prostate = test system: PC-3 prostate
SK-MEL-5 melanoma = test system: SK-MEL-5 melanoma
UACC-62 melanoma = test system: UACC-62 melanoma
LOX IMVI melanoma = test system: LOX IMVI melanoma
SK-MEL-28 melanoma = test system: SK-MEL-28 melanoma

Measured: growth

CN1CCO/C1=C(/NC(=O)c1ccc(Cl)cc1)[P+](c1ccccc1)(c1ccccc1)c1ccccc1
inactive: HCT-15 colon 107% | HT29 colon 57.7% | SNB-75 CNS 91.6% | SNB-19 CNS 76.5% | U251 CNS 84.1% | PC-3 prostate 68.2% | SK-MEL-5 melanoma 70.3% | UACC-62 melanoma 48.5% | LOX IMVI melanoma 39.8% | SK-MEL-28 melanoma 75.5%

O=c1[nH]n(C(=S)N/N=C/c2ccc(F)cc2)c(=O)c2ccccc12
inactive: HCT-15 colon 22.9% | HT29 colon 58.1% | SNB-75 CNS 97.4% | SNB-19 CNS 47.6% | U251 CNS 25.6% | PC-3 prostate 58.1% | SK-MEL-5 melanoma 73.1% | UACC-62 melanoma 44.7% | SK-MEL-28 melanoma 91.5%
active: LOX IMVI melanoma -24.9%

CCOC(=O)C1=C(N)N(c2ccccc2)C2=C(C(=O)CC(C)(C)C2)C1c1ccc(Cl)cc1 (stereo not given)
inactive: HCT-15 colon 14.5% | HT29 colon 34.8% | SNB-75 CNS 73% | SNB-19 CNS 34.9% | U251 CNS 42% | PC-3 prostate 21.6% | SK-MEL-5 melanoma 27.7% | UACC-62 melanoma 22.2% | LOX IMVI melanoma 41.5% | SK-MEL-28 melanoma 44.5%

COc1ccc(CCN2C(=O)/C(=C/c3csc(C#N)n3)SC2=S)cc1
active: HCT-15 colon -51.7% | HT29 colon -49.4% | UACC-62 melanoma -26.6% | LOX IMVI melanoma -78.5% | SK-MEL-28 melanoma -10.9%
inactive: SNB-75 CNS 53.2% | SNB-19 CNS 72.2% | U251 CNS 21.4% | PC-3 prostate 32.8% | SK-MEL-5 melanoma 36.6%

CN1CCN(c2ccc(Nc3nc(NCCCNC(=O)c4ccccc4)c4sccc4n3)cc2)CC1
inactive: HCT-15 colon 12.3% | HT29 colon 14.6% | SNB-75 CNS 110% | SNB-19 CNS 95.5% | U251 CNS 22.8% | PC-3 prostate 56.8% | SK-MEL-5 melanoma 64.9% | UACC-62 melanoma 84.6% | LOX IMVI melanoma 16% | SK-MEL-28 melanoma 73.3%

COc1ccc(/C=C/C(=O)c2ccc(S(=O)(=O)NCCNc3nc(Nc4ccc(F)cc4)nc(N(C)C)n3)cc2)cc1
active: HCT-15 colon 1.91% | HT29 colon -46.4% | LOX IMVI melanoma -55.4%
inactive: SNB-75 CNS 52.6% | SNB-19 CNS 36.1% | U251 CNS 20.8% | PC-3 prostate 15.7% | SK-MEL-5 melanoma 21.2% | UACC-62 melanoma 29.6% | SK-MEL-28 melanoma 31.6%

COc1ccc(C(=O)NC(=S)N2CCN(c3ncnc4c3cnn4-c3ccccc3)CC2)cc1
inactive: HCT-15 colon 42.7% | HT29 colon 80.5% | SNB-75 CNS 31.7% | SNB-19 CNS 10.2% | U251 CNS 55.1% | PC-3 prostate 59% | SK-MEL-5 melanoma 71.6% | UACC-62 melanoma 40.8% | LOX IMVI melanoma 62.3% | SK-MEL-28 melanoma 50%

O=C(N/C(=C1/OCCN1Cc1ccccc1)[P+](c1ccccc1)(c1ccccc1)c1ccccc1)c1ccccc1
inactive: HCT-15 colon 77.8% | HT29 colon 14.6% | SNB-75 CNS 26.9% | SNB-19 CNS 10.4% | U251 CNS 14.3% | PC-3 prostate 22.5% | SK-MEL-28 melanoma 22.8%
active: SK-MEL-5 melanoma -100% | UACC-62 melanoma -36.4% | LOX IMVI melanoma 6.07%

CCCCSc1nc(Nc2ccc(/C(C)=N/NC(N)=S)cc2)c(C#N)c(-c2ccc(OC)cc2)n1
inactive: HCT-15 colon 75.9% | HT29 colon 86.7% | SNB-75 CNS 37.7% | SNB-19 CNS 63.8% | U251 CNS 22.8% | PC-3 prostate 85.2% | SK-MEL-5 melanoma 46.2% | UACC-62 melanoma 44.7% | SK-MEL-28 melanoma 90.5%
active: LOX IMVI melanoma -10.1%

C[C@H]1[C@H](C)CC[C@]2(COC(=O)CCC(=O)NCC#CCN3CCNCC3)CC[C@]3(C)C(=CC[C@@H]4[C@@]5(C)CCCNC(C)(C)[C@@H]5CC[C@]43C)[C@H]12
inactive: HCT-15 colon 16.1% | SNB-75 CNS 82.2% | SNB-19 CNS 60% | U251 CNS 14.7% | PC-3 prostate 17.8% | UACC-62 melanoma 46.7%
active: HT29 colon -21% | SK-MEL-5 melanoma 9.74% | LOX IMVI melanoma 1.63% | SK-MEL-28 melanoma -26.5%

Nc1nc(-c2ccccc2)cs1
inactive: HCT-15 colon 23.7% | HT29 colon 78.6% | SNB-75 CNS 59.2% | SNB-19 CNS 77% | U251 CNS 28.3% | PC-3 prostate 25.1% | SK-MEL-5 melanoma 59.1% | UACC-62 melanoma 53.4% | LOX IMVI melanoma 22% | SK-MEL-28 melanoma 87.9%

Cc1cc(C)nc(SCC(=O)Nc2ccc(S(N)(=O)=O)cc2)n1
inactive: HCT-15 colon 104% | HT29 colon 118% | SNB-75 CNS 127% | SNB-19 CNS 94.1% | U251 CNS 101% | PC-3 prostate 98.2% | SK-MEL-5 melanoma 97.2% | UACC-62 melanoma 96.7% | LOX IMVI melanoma 96.7% | SK-MEL-28 melanoma 110%

Clc1ccc(/C=N/Nc2ncnc3sc4c(c23)CCN(Cc2ccccc2)C4)cc1
active: HCT-15 colon -25.1% | HT29 colon -75.3% | SNB-75 CNS -85% | U251 CNS -83.8% | PC-3 prostate -59.7% | LOX IMVI melanoma -52.1% | SK-MEL-28 melanoma -19%
inactive: SNB-19 CNS 18.4% | SK-MEL-5 melanoma 38.9% | UACC-62 melanoma 18.9%

COc1ccc(/C(C)=N/N=C2C(=O)N(C)c3ccc(Br)cc32)cc1S(N)(=O)=O
inactive: HCT-15 colon 75.1% | HT29 colon 101% | SNB-19 CNS 34.7% | U251 CNS 51.7% | PC-3 prostate 73.7% | SK-MEL-5 melanoma 88.2% | UACC-62 melanoma 73.8% | LOX IMVI melanoma 74.6% | SK-MEL-28 melanoma 90.3%
active: SNB-75 CNS 6.59%

C=C(C)[C@@H]1CC[C@]2(COP(=O)(OCC)OCC)CC[C@]3(C)[C@H](CC[C@@H]4[C@@](C)(CCCN)[C@H](C(=C)C)CC[C@]43C)[C@@H]12
active: HCT-15 colon 9.75% | HT29 colon 5.73% | SK-MEL-5 melanoma -47.6% | LOX IMVI melanoma 1.01%
inactive: SNB-75 CNS 34.4% | SNB-19 CNS 40.4% | U251 CNS 21% | PC-3 prostate 13.1% | UACC-62 melanoma 35.3% | SK-MEL-28 melanoma 31.7%

O=C(Nc1ccc(OCC(=O)c2ccccc2)cc1)Nc1ccc(Cl)c(C(F)(F)F)c1
inactive: HCT-15 colon 17.8% | HT29 colon 29.3% | SNB-19 CNS 15.7% | U251 CNS 25.8%
active: SNB-75 CNS 3.5% | PC-3 prostate 6.92% | SK-MEL-5 melanoma -61.2% | UACC-62 melanoma -21.3% | LOX IMVI melanoma -24.4% | SK-MEL-28 melanoma 4.82%

O=C(Cn1cc(CSc2nnc3oc4ccccc4n23)nn1)Nc1ccc(Br)cc1
active: SNB-75 CNS -24.5%
inactive: HCT-15 colon 82.5% | HT29 colon 103% | SNB-19 CNS 24.7% | U251 CNS 54.3% | PC-3 prostate 80% | SK-MEL-5 melanoma 92.4% | UACC-62 melanoma 49.8% | LOX IMVI melanoma 54.9% | SK-MEL-28 melanoma 89.7%

CCOC(=O)c1sc(N/N=C(\C)c2ccc3c(c2)Nc2ccccc2S3)nc1C
active: HCT-15 colon 5.74% | LOX IMVI melanoma -58.4%
inactive: HT29 colon 30% | SNB-75 CNS 97.7% | SNB-19 CNS 49.7% | U251 CNS 27.3% | PC-3 prostate 21.9% | SK-MEL-5 melanoma 20.8% | UACC-62 melanoma 32.4% | SK-MEL-28 melanoma 39.1%

CC(C)C1=C[C@@]23CC[C@@H]4[C@](C)(CCC[C@]4(C)C(=O)NCc4ccccc4)[C@H]2C[C@@H]1[C@H]1C(=O)CCC(=O)[C@H]13
inactive: HCT-15 colon 56% | HT29 colon 81.7% | SNB-75 CNS 80.8% | SNB-19 CNS 83.2% | U251 CNS 67% | PC-3 prostate 36.9% | SK-MEL-5 melanoma 69.3% | UACC-62 melanoma 59.6% | LOX IMVI melanoma 27% | SK-MEL-28 melanoma 68.6%

O=[N+]([O-])c1ccc(-c2nc(-c3ccccc3)c(-c3ccccc3)n2-c2ccc(S(=O)(=O)Nc3ncccn3)cc2)cc1
inactive: HCT-15 colon 23.8% | HT29 colon 41.4% | SNB-75 CNS 44.1% | SNB-19 CNS 27.3% | U251 CNS 35.8% | PC-3 prostate 29.7% | SK-MEL-5 melanoma 28.4% | UACC-62 melanoma 42% | LOX IMVI melanoma 28% | SK-MEL-28 melanoma 36.2%

O=C(N/N=C/c1ccc(-c2cccc([N+](=O)[O-])c2)o1)c1[nH]c2ccc(Br)cc2c1-c1ccccc1
active: HCT-15 colon 0.278% | HT29 colon -44.9% | U251 CNS 9.05% | SK-MEL-5 melanoma -20.7% | LOX IMVI melanoma 7.19%
inactive: SNB-75 CNS 83.1% | SNB-19 CNS 32.9% | PC-3 prostate 18.8% | UACC-62 melanoma 33% | SK-MEL-28 melanoma 57.7%

COc1ccsc1/C=N/NC(=O)c1[nH]c2ccc(Br)cc2c1-c1ccccc1
inactive: SNB-75 CNS 20.1% | SNB-19 CNS 21.8% | SK-MEL-28 melanoma 30.8%
active: HCT-15 colon 1.32% | HT29 colon -12.2% | U251 CNS 6.55% | PC-3 prostate 5.35% | SK-MEL-5 melanoma -47.3% | UACC-62 melanoma 9.1% | LOX IMVI melanoma -18%

C=C[C@@]12CN3CC[C@]1(O)[C@@](C(=O)OC)(CO2)c1[nH]c2ccccc2c1C3
inactive: HCT-15 colon 63.7% | HT29 colon 92.7% | SNB-75 CNS 105% | SNB-19 CNS 84.4% | U251 CNS 81.8% | PC-3 prostate 41.3% | SK-MEL-5 melanoma 18.3% | UACC-62 melanoma 63.9% | LOX IMVI melanoma 67.2% | SK-MEL-28 melanoma 89.4%

O=C(/C=C/Nc1ccccc1)c1ccc2c(c1)Nc1ccccc1S2
inactive: HCT-15 colon 80.4% | HT29 colon 90.4% | SNB-75 CNS 106% | SNB-19 CNS 36.3% | U251 CNS 38% | PC-3 prostate 78.5% | SK-MEL-5 melanoma 96.7% | UACC-62 melanoma 68.9% | LOX IMVI melanoma 79.9% | SK-MEL-28 melanoma 100%

C=CC(=O)Nc1nc(-c2cccc(NS(=O)(=O)c3cccc4c(N(C)C)cccc34)c2)cs1
inactive: SNB-19 CNS 15.6%
active: HCT-15 colon -76.8% | HT29 colon -56.3% | SNB-75 CNS 5.83% | U251 CNS -59% | PC-3 prostate -26% | SK-MEL-5 melanoma -87.7% | UACC-62 melanoma -86.8% | LOX IMVI melanoma -95.2% | SK-MEL-28 melanoma -93.6%

COc1ccc(C=CC(=O)c2ccc(-n3c(C)nc4c(cnn4-c4ccccc4)c3=O)cc2)cc1
inactive: HCT-15 colon 53.5% | HT29 colon 71.5% | SNB-75 CNS 98.1% | SNB-19 CNS 81.8% | U251 CNS 74.1% | PC-3 prostate 65.1% | SK-MEL-5 melanoma 27.7% | UACC-62 melanoma 50% | LOX IMVI melanoma 43.9% | SK-MEL-28 melanoma 90.4%
